Reference: PubChem BioAssay
A number with no mark means an inactive call. How the calls were made is not given here.

These compounds were tested against Pantothenate synthetase (Mycobacterium tuberculosis (strain ATCC 25618 / H37Rv)) (UniProt P9WIL5) (assay: Coupled enzyme confirmation of inhibitors against recombinant Mtb PanC (AID 375;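 further: 0% = full reaction with vehicle and 100% = no enzyme background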)). Conditions: coupled enzyme assay; at 10 µM, stronger effect = higher value.
Pantothenate synthetase (Mycobacterium tuberculosis (strain ATCC 25618 / H37Rv)), sequence (P9WIL5 whole entry, looked up): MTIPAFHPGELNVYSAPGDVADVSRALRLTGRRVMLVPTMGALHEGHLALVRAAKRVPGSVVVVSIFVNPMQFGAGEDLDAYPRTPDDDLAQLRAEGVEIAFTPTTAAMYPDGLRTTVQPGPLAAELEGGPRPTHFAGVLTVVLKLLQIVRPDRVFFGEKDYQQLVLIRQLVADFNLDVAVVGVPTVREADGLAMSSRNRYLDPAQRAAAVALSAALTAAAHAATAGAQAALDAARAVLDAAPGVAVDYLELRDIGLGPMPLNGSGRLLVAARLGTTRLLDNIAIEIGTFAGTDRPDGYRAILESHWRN

SMILES	inhibition
COc1ccc(C)cc1NC(=O)c1nnn(Cc2cccc(F)c2)c1N	13%
Cc1cc(C(=O)NCc2ccc(S(N)(=O)=O)cc2)cs1	16%
COc1ccc(NC(=O)c2oc3ccc(S(=O)(=O)N4CCC5(CC4)OCCO5)cc3c2C)cc1	6%
O=C(CCn1c(=O)c2sccc2n(CC(=O)NCc2ccco2)c1=O)NCc1ccccc1	3%
COc1cccc(C(=O)CN2CCC(NC(=O)NC3CCCCC3)CC2)c1	6%
CCC1CCCCN1C(=O)CSc1nnc(-c2ccc(OC)cc2)o1 (stereo not given)	0%
COc1ccccc1-n1nnnc1SCc1cc2c(cc1Br)OCO2	0%
CC(=Nc1ccc(C)c(C)c1)C1=C(O)CCC1=O	3%
COc1cccc2c(=O)c3c(cnn3C)n(C)c12	0%
O=C(COc1nnnc2ccccc12)N1CCCc2ccccc21	0%
Cc1ccc(N=Cc2ccc[nH]2)c(O)c1	0%
CCN(CC(=O)Nc1ccc(S(N)(=O)=O)cc1)S(=O)(=O)c1cc(C)ccc1OC	6%
COc1ccc(Cl)c(NCCC(=O)O)c1	0%
CC1CCN(C(=O)C2CCN(S(=O)(=O)c3cnc[nH]3)CC2)CC1	5%
CCOC(=O)N1CCC(N2C(=O)c3ccccc3C2Nc2cc(Cl)c(OC)cc2OC)CC1 (stereo not given)	0%
Cc1cc(NCCN(C)C)n2nc(-c3cccs3)cc2n1	0%
CCOC(=O)c1sc(NC(=O)CSc2nnc3c4ccccc4n(CC)c3n2)nc1C	3%
O=C(CN(CC1CCCO1)S(=O)(=O)c1ccc(S(=O)(=O)NC2CC2)cc1)Nc1ccccc1 (stereo not given)	0%
CCOc1ccc(OCC)c(NC(=O)CN2CCN(C(=O)c3ccco3)CC2)c1	0%
COc1ccc(OCCN2C(=O)NC(C)(c3ccc(C)cc3)C2=O)cc1 (stereo not given)	1%

SMILES	inhibition
COCCNC(=O)CCCCCN1C(=O)CCC1=O	7%
CCCSc1nc2c(cnn2-c2ccc(Cl)cc2)c(=O)[nH]1	0%
CCCN(CCC)C(=O)c1c(C)[nH]c(C(=O)OCC)c1C	0%
COc1cc(-c2nnc(SCc3c(F)cccc3Cl)o2)cc(OC)c1OC	0%
Cc1cccc(CN2CCN(C(c3ccccc3)c3ccc(Cl)cc3)CC2)c1 (stereo not given)	11%
COc1ccccc1S(=O)(=O)Cc1ccc(C(=O)N2CCN(c3ccccn3)CC2)o1	0%
CCOc1cc(C(=O)N(C)c2ccccc2)cc(OCC)c1OCC	1%
COc1ccc2c(c1)c(CC(=O)OCC(=O)O)c(C)n2C(=O)c1ccc(Cl)cc1	0%
O=C(c1ccncc1)N1CCN(C(=O)c2cccs2)CC1	6%
COc1ccccc1C(=O)Nc1ccccc1C(=O)N1CCCC1	1%
O=C(Nc1ccc(S(=O)(=O)Nc2ccc(Cl)cc2)cc1)C1CCCO1 (stereo not given)	4%
COc1ccc(C2c3sc(=O)[nH]c3SC3C4CCC(C4)C23)cc1 (stereo not given)	7%
Cc1nn(C)cc1/C=N/O	0%
Cc1nnc(SCc2ccccc2)n1N	0%
Cc1n[nH]c(C)c1N1C(=O)c2cccc3cc(Br)cc(c23)C1=O	6%
Cn1c(=O)c2c(nc(CN3CCOCC3)n2CC(O)CO)n(C)c1=O (stereo not given)	8%
CCc1ccc(C2CC(c3ccccc3)n3ncnc3N2)cc1 (stereo not given)	0%
CC1=C(C)CC2C(=O)N(c3cccc4ccccc34)C(=O)C2C1 (stereo not given)	0%
Cn1cccc1Cc1nnc(SCC(=O)Nc2ccccc2F)n1-c1ccc(F)cc1	0%
Cc1nn(Cc2ccccc2)c(C)c1NC(=O)CCC(=O)O	2%
